# Assay results as given in PubChem BioAssay AID1224852 (National Center for Advancing Translational Sciences (NCATS), 2016).
# Results filed as inconclusive are left out. Calls of active or inactive are those of the source. The call rests on the fitted dose curve; in most records, active means well fitted curve in the direction sought with a large enough effect (not every such curve was filed as active); inconclusive means small, poorly fitted or top-dose-only effect, or effect the other way, or another doubt; inactive means no such curve, though single readings can be large or run the other way.
# Assay: Cell viability assay for measurement of the protective activity of small molecules against cell death caused by Zika virus infection in human neural progenitor cells (hNPCs)
# Details: hNPC ZIKV-induced death protection, ATP luminescence, 72 h; series mostly up to 46.1 µM
# Method in brief: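 Luminescent ATP content after 72 h ZIKV infection (2 FFU/cell) of hNPCs, compounds added 1 h before virus. Protection expressed as percent inhibition of the infection-induced drop in cell viability.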
row,SMILES,outcome
1,O=c1c(-c2ccc(O)cc2)coc2cc(O)ccc12,inactive
2,COc1cccc(-c2cc(=O)c3ccccc3o2)c1N,inactive
3,CN(C)c1ccc(N=NS(=O)(=O)O)cc1,inactive
4,O=C1c2ccccc2C(=O)c2c(NCCc3ccc(O)cc3)ccc(NCCc3ccc(O)cc3)c21,inactive
5,c1ccc2[nH]c(-c3cscn3)nc2c1,inactive
6,O=C1C(Cl)=C(NCCN2CCOCC2)C(=O)c2ncccc21,inactive
7,O=C(O)c1cccc(-c2noc(-c3ccccc3F)n2)c1,inactive
8,CC(=O)OC(C)OC(=O)C(C)c1ccc(-c2ccccc2)c(F)c1 (stereo not given),inactive
9,O=C(O)[C@H](CC(=O)N1C[C@@H]2CCCC[C@H]2C1)Cc1ccccc1,inactive
10,CCN1/C(=C/C=C/c2sc3ccccc3[n+]2CC)Sc2ccccc21,inactive
11,CC(C)OC(=O)CCCC=CC[C@@H]1[C@H](C=C[C@@H](O)COc2cccc(C(F)(F)F)c2)[C@H](O)C[C@@H]1O,inactive
12,Cc1oncc1C(=O)Nc1ccc(C(F)(F)F)cc1,inactive
13,O[C@@H](COc1cccc2ncccc12)CN1CCN(C2c3ccccc3[C@@H]3[C@H](c4ccccc42)C3(F)F)CC1 (stereo not given in full),inactive
14,CCC(C(=O)O)c1ccc(N2Cc3ccccc3C2=O)cc1 (stereo not given),inactive
15,Cc1nc(-c2ccc(OCC(C)C)c(C#N)c2)sc1C(=O)O,inactive
16,N[C@H](CSC(c1ccccc1)(c1ccccc1)c1ccccc1)C(=O)O,inactive
17,COCCn1c2c([n+](Cc3cnccn3)c1C)C(=O)c1ccccc1C2=O,inactive
18,O=C(Nc1ccc(C(=O)O)c(O)c1)c1ccccc1,inactive
19,NC(=O)c1cccc2[nH]c(-c3ccc([C@H]4CCCN4)cc3F)nc12,inactive
20,CN(C)c1ccc(/C=C2\C(=O)Nc3ccccc32)cc1,inactive
21,CCCCCCCCCCCC(=O)[O][Sn]([CH2]CCC)([CH2]CCC)[O]C(=O)CCCCCCCCCCC,inactive
22,O=S(=O)(O)c1ccc2nc(-c3ccccc3)[nH]c2c1,inactive
23,O=C(O)c1ccccc1Nc1cccc(C(F)(F)F)c1,inactive
24,CC(C)c1ccc2oc3nc(N)c(C(=O)O)cc3c(=O)c2c1,inactive
25,Oc1cc(O)cc(/C=C/c2ccc(O)c(O)c2)c1,inactive
26,CN(C)CCCSc1ccccc1NC(=O)/C=C/c1ccccc1,inactive
27,O=C(Nc1ccc(OC(F)(F)F)cc1)c1sccc1NCc1ccnc2ccccc12,inactive
28,COc1cc(NC(C)CCCN)c2ncccc2c1 (stereo not given),inactive
29,COc1ccc(-c2cc(=S)ss2)cc1,inactive
30,Nc1c(S(=O)(=O)O)cc(Nc2ccc(Nc3nc(Cl)nc(Nc4ccc(S(=O)(=O)O)cc4)n3)c(S(=O)(=O)O)c2)c2c1C(=O)c1ccccc1C2=O,inactive
